Reference: PubChem BioAssay AID1240 (Sanford-Burnham Center for Chemical Genomics, 2008)
Among all 50,000 compounds or so, about 800 (1.6%) showed an effect of 50% or more. For the sample, strong results were picked, then their nearest neighbours and some compounds at random.

What follows are molecules tested against Bcl-2-like protein 10 (Homo sapiens) (UniProt Q9HD36) (assay: Phenotype converters, Bcl-B/TR3 peptide binding displacement, primary biochemical FP (AID 1240;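 note: 0% = Bcl-B with tracer peptide and DMSO and 100% = tracer peptide lacking Bcl-B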)). Details: GST-Bcl-B / FITC-TR3 peptide fluorescence polarization; stronger effect = higher value; compound at 3.75 mg/L.
Chain of Bcl-2-like protein 10 (Homo sapiens) (Q9HD36 whole entry, looked up): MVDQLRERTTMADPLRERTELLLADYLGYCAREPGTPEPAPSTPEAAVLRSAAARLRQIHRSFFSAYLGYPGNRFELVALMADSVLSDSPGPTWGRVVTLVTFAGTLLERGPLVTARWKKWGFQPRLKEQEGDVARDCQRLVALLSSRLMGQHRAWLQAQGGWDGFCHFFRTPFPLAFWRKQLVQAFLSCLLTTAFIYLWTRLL
Work on `Cc1cccc(NC(=O)c2c(NC(=O)C(C)(C)C)sc3c2CCC3)c1` yielded a displacement of -2.3%. Work on `O=C(O)c1ccc(-c2ccc(OC(F)(F)F)cc2)o1` yielded a displacement of -7.6%. For `CCOc1ccc(C(=O)NCc2cccs2)cc1OCC`, the displacement was -0.9%. Molecule `O=C1C2ON(c3ccccc3)C(c3ccco3)C2C(=O)N1c1ccc(N2CCOCC2)cc1` (stereo unspecified) has a displacement of 2.3%. Work on `N#C/C(=C/c1ccc(Cl)cc1)C(=O)Nc1ccc(O)cc1` yielded a displacement of 7.1%. `O=C(c1ccc(N2CCN(C(=O)c3ccc(F)cc3)CC2)cc1)c1cccc(F)c1` gave a displacement of -6.4%. `O=c1[nH]c(=O)n(-c2ccccc2)c(O)c1C(c1cccnc1)c1c(O)n(-c2ccccc2)c(=O)[nH]c1=O` gave a displacement of -5%. `N/C(=N/c1nc2ccccc2o1)NC(=O)c1sc2ccccc2c1Cl` gave a displacement of 51.6%. In the case of `Cc1ccc(NC(=O)/C=C/C(=O)c2ccccc2)cc1`, the displacement is reported as 54.6%. In the case of `Cc1c(NC(=O)/C=C/c2ccccc2)c(=O)n(-c2ccccc2)n1C`, the displacement is reported as 2.7%. Molecule `CCOC(=O)C12CC3CC(CC(C3)C1)C2` has a displacement of -12.2%. `Cc1ccc(/C=C2\SC(N3CCC(C)CC3)=NC2=O)cc1` gave a displacement of -15%. Molecule `O=C(Nc1ccc(Cl)cc1)Nc1ccc([N+](=O)[O-])cc1Br` has a displacement of 3.9%. `CC(=O)c1ccc(NC(=O)c2cnccn2)cc1` showed a displacement of 37.3%. `CN(C)c1ccc(/C=C2\SC(=Nc3ccc(O)cc3)NC2=O)cc1` showed a displacement of 50.9%. `CC(=O)N1CCN(c2ccc(C(=O)c3ccccc3)cc2F)CC1` showed a displacement of 0.4%. `COc1ccc(-n2c(O)c(C=Nc3cccc(Cl)c3)c(=O)[nH]c2=O)cc1` showed a displacement of 14.2%. `Cc1ccccc1OCC(=O)Nc1ccc(I)cc1Cl` was tested, and the displacement was 9.5%. `Cc1ccc2nc(-c3ccc(OC(=O)c4ccccc4F)cc3)sc2c1` was tested, and the displacement was 76.4%. Molecule `Fc1ccc(-c2noc(-c3ccc(Cl)cc3)n2)cc1` has a displacement of -6.4%. `CCCCc1ccc(-c2csc(/C(C#N)=C/c3ccc(OC)c(OC)c3)n2)cc1` was tested, and the displacement was 4.8%. `COc1ccc(C2/C(=C(\O)c3ccc(F)cc3)C(=O)C(=O)N2c2nncs2)cc1` (stereo unspecified) showed a displacement of 11%. `CCOC(=O)c1c(-c2ccccc2)oc2ccc(O)c(CN3CCCC(C)C3)c12` (stereo unspecified) gave a displacement of 11%. With `COC(=O)c1ccc(C(=O)OC)c(NC(=O)Cc2ccccc2[N+](=O)[O-])c1` the displacement was 14.7%. `O=C(CN1C(=O)/C(=C/c2cccc(Br)c2)SC1=S)Nc1ccccn1` gave a displacement of 69%. `O=[N+]([O-])c1cccc(Cl)c1N1CCN(CCO)CC1` gave a displacement of 89.3%. For `Cc1ccc(N2C(=O)NC(=O)/C(=C/c3ccc(-c4ccc(F)cc4)o3)C2=O)cc1`, the displacement was 40.5%. `CCN(Cc1ccccc1)S(=O)(=O)c1ccc(NC(C)=O)cc1` gave a displacement of 19.2%. Molecule `COc1cc(C=Nc2c(C)n(C)n(-c3ccccc3)c2=O)c([N+](=O)[O-])cc1OC` has a displacement of 130%. `COc1ccccc1CC(=O)NCc1ccco1` showed a displacement of 10.3%. For `Cc1cccc(NC(=O)C2C(C(=O)O)C3C=CC2C32CC2)c1` (stereo unspecified), the displacement was -1.1%. With `CCC(C(=O)Nc1cc(C(=O)OC)ccc1C(=O)OC)c1ccccc1` (stereo unspecified) the displacement was 5%. `O=c1c(Oc2ccccc2Br)c(C(F)(F)F)oc2cc(O)ccc12` gave a displacement of 3%. Work on `O=C(c1ccccc1)N1CC(=O)N2CCc3ccccc3C2C1` (stereo unspecified) yielded a displacement of 1%. `O=C1C2C(c3ccc(Cl)cc3)OC3(C(=O)c4ccccc4C3=O)C2C(=O)N1c1ccc(F)c([N+](=O)[O-])c1` (stereo unspecified) gave a displacement of 5.6%. For `CC(=O)Nc1ccc(NC2=C(Cl)C(=O)c3ccccc3C2=O)cc1`, the displacement was 7.1%. `COc1ccc2c(c1OC)C(=O)N(c1cccc(Cl)c1)C2=O` was tested, and the displacement was -23.7%. In the case of `COc1ccccc1NC(=O)C(=O)NCC(C)C`, the displacement is reported as 9.1%. In the case of `Cc1ccc(-c2csc(-c3cc4ccccc4oc3=O)n2)cc1`, the displacement is reported as 154%. Work on `O=C/C(=C\Nc1ccc(S(=O)(=O)CCO)cc1)c1nc2ccccc2o1` yielded a displacement of 9.7%. In the case of `COc1ccc(C(=O)N2CCN(Cc3ccccc3F)CC2)cc1OC`, the displacement is reported as 56%. `COc1cc(/C=C2/SC(=S)N(C)C2=O)ccc1OCCOc1ccc(Br)cc1` was tested, and the displacement was 2.3%. Molecule `O=c1sc2ccccc2c(N2CCN(c3ccccc3)CC2)c1[N+](=O)[O-]` has a displacement of -11.1%. For `CCc1ccc(NC(=O)C(=O)NCCCO)cc1`, the displacement was 5%. `COc1cccc(C2C(C(=O)Nc3ccccc3)=C(C)N=c3s/c(=C\c4cccs4)c(=O)n32)c1` (stereo unspecified) showed a displacement of 79.1%. For `O=CN1CCN(c2nc(-c3ccccc3)c3cc(Br)ccc3n2)CC1`, the displacement was 84.9%. `O=C(NC1C2CC3CC(C2)CC1C3)c1ccccc1F` (stereo unspecified) was tested, and the displacement was 4.9%. For `CCC1CCc2c(sc(NC(=O)C3CCCC3)c2C(N)=O)C1` (stereo unspecified), the displacement was -1.5%. For `COc1ccc(C(=O)Nn2cc3cc([N+](=O)[O-])ccc3n2)cc1`, the displacement was -9.5%. With `COc1ccc(Cl)cc1C(=O)N(Cc1ccccc1)C(C)C` the displacement was 11.9%. In the case of `Cc1cccc(OCC(=O)Nc2ccc(C)c(C)c2)c1`, the displacement is reported as -13.9%. Molecule `Cc1cc(/C=C2/SC(=O)NC2=O)c(C)n1-c1cccc(Cl)c1` has a displacement of 18.6%. Molecule `O=C(/C=C\Nc1ccc(Br)cn1)c1ccc(Cl)cc1` has a displacement of 61.9%. For `O=C(CCN1C(=O)/C(=C/c2ccc(Cl)cc2)SC1=S)Nc1nccs1`, the displacement was 14.9%. Molecule `CCOC(=O)COc1ccc(/C=C2\C(=O)NC(=O)N(c3ccc(OC)cc3)C2=O)cc1OC` has a displacement of 0.6%. Molecule `CC(=O)Nc1nonc1-c1nc2ccccc2n1Cc1ccccc1` has a displacement of 49.8%. `CCc1ccccc1NC(=O)c1c(NC(=O)c2ccccc2Cl)sc2c1CCC2` gave a displacement of 61.2%. Work on `O=C(Nc1ccc(NC(=O)c2ccc(-c3ccc(Cl)cc3Cl)o2)cc1)c1ccccc1` yielded a displacement of 83.5%. In the case of `CN1C(=O)NC(=O)/C(=C/c2ccc(-c3cccc(Cl)c3)o2)C1=O`, the displacement is reported as 81.5%. `CCOc1cc(C(=S)N2CCOCC2)cc(Br)c1OC(=O)c1ccc(Cl)cc1Cl` gave a displacement of 14.1%. Work on `O=C(O)CSc1nnc(-c2ccco2)n1-c1ccccc1` yielded a displacement of 0.4%. Work on `CN(C)c1ccc(/C=N/NC(=O)CNC(=O)c2ccc(F)cc2)cc1` yielded a displacement of 2.3%. `Cc1cc(NC(=O)CCN2C(=O)/C(=C/c3ccc(F)cc3)SC2=S)no1` was tested, and the displacement was 19%. `Cc1ccc2nc(/C(C#N)=C/c3cc(Br)ccc3OCc3ccccc3)[nH]c2c1` gave a displacement of -2.3%. For `COc1ccc(N=Cc2c(O)n(-c3ccccc3OC)c(=O)[nH]c2=O)cc1`, the displacement was 9.4%. `O=C1CC(c2ccccc2)CC2=C1C(c1ccc(F)cc1)Nc1ccccc1N2` (stereo unspecified) was tested, and the displacement was 2.3%. In the case of `Cc1nc2sc(C(=O)c3ccc(Br)cc3)c(N)c2c(C)c1C`, the displacement is reported as 132%. `O=C1S/C(=C\c2ccc(Br)cc2)C(=O)N1c1ccc(Cl)cc1` gave a displacement of -3.3%. Molecule `O=C1NN(c2ccc(Cl)cc2)C(=O)/C1=C\c1ccc(-c2ccc(Cl)c(C(=O)O)c2)o1` has a displacement of 22.1%. In the case of `N#C/C(=C(/O)C(Cl)(Cl)Cl)c1nc2ccccc2[nH]1`, the displacement is reported as -5.5%. `COc1ccc(S(=O)(=O)Nn2cnnc2)cc1` gave a displacement of -1%. `O=[N+]([O-])c1cccc(Cl)c1N1CCOCC1` showed a displacement of 3.9%. `O=[N+]([O-])c1ccc(N/N=C/c2ccc(-c3ccc(Cl)cc3)o2)cc1` gave a displacement of -4%. `COc1ccc(OC)c(C2NC(=S)NC(C)=C2C(=O)OCCc2ccccc2)c1` (stereo unspecified) gave a displacement of 3.9%. `CCc1ccc(-c2csc(N3N=C(c4cccs4)CC3c3ccc(F)cc3)n2)cc1` (stereo unspecified) was tested, and the displacement was 0.2%. With `CCN1CCN(CC(O)CN2CCn3c4c(c5cc(C)ccc53)CCCC42)CC1` (stereo unspecified) the displacement was 24.7%. With `Clc1ccc(-c2ccc(/C=C\c3nc4ccccc4o3)o2)cc1` the displacement was 95.3%. With `COc1ccccc1-c1coc2c(CN3CCN(C)CC3)c(O)ccc2c1=O` the displacement was -1.3%. `COc1ccc(C2CC(=O)C3=C(C2)Nc2ccccc2NC3c2ccc(NC(C)=O)cc2)cc1OC` (stereo unspecified) gave a displacement of -4.9%. `O=c1nc(/C=C/c2cccc3ccccc23)cc(C(F)(F)F)[nH]1` was tested, and the displacement was 49.7%. In the case of `O=C1c2ccccc2-n2c1cc(C=Nc1ccc(Cl)cc1)c2O`, the displacement is reported as 112%. `Cc1ccc(C(=O)Nc2cccc3ccccc23)o1` was tested, and the displacement was 16.6%. In the case of `CCOC(=O)C1=C(O)/C(=C/c2cccc([N+](=O)[O-])c2)N=C1C`, the displacement is reported as 129%. Work on `Cc1cc(/C=C2/C(=O)NC(=O)N(c3ccccc3)C2=O)c(C)n1-c1ccccc1` yielded a displacement of 30.8%. For `CCOc1cc(C2C(C(=O)OC)=C(C)NC(C)=C2C(=O)OC)ccc1O`, the displacement was 0.1%. Work on `CCOC(=O)c1ccccc1NC(=O)CN(c1ccc(Br)cc1)S(C)(=O)=O` yielded a displacement of -5%. `O=C(O)CCN1C(=O)/C(=C\c2ccc3c(c2)OCO3)SC1=S` gave a displacement of -2.7%. `N#C/C(=C/c1cc([N+](=O)[O-])ccc1Cl)C(=O)Nc1cccc(Br)c1` showed a displacement of -3.3%. `COc1ccc2c(Cl)c(C(=O)N/N=C/c3ccccn3)sc2c1` was tested, and the displacement was 7.8%. Molecule `CC(C)(C)c1cc(C(=O)N/N=C/C=C/c2ccccc2)n[nH]1` has a displacement of -9.5%. Work on `O=c1/c(=C/c2ccccn2)sc2nc3ccccc3n12` yielded a displacement of 102%. In the case of `C=CCN1C(=O)/C(=C\c2ccc(OCc3ccc(Br)cc3)c(OC)c2)SC1=S`, the displacement is reported as -11.3%. Molecule `COc1ccc(N2C(=O)/C(=C/c3ccc(-c4ccccc4[N+](=O)[O-])o3)SC2=S)cc1` has a displacement of 11.9%. `CCCC(=O)Nc1ccc(-c2nc3cc(C)c(C)cc3o2)cc1` showed a displacement of 14.7%. `O=C(Nc1ccc2c(c1)OCO2)c1ccccc1[N+](=O)[O-]` gave a displacement of -5.9%. `O=C(Nc1ccc(S(=O)(=O)N2CCc3ccccc32)cc1)c1ccc(Cl)cc1` was tested, and the displacement was 0.8%. `COc1ccc(C(=O)N2CCN(Cc3cccc(Oc4ccccc4)c3)CC2)cc1OC` showed a displacement of 6.4%. For `O=C(CSc1nc2ccccc2s1)Nc1ccccc1`, the displacement was 7.4%. `O=C1NN(c2ccccc2)C(=O)/C1=C/c1ccc(-c2ccc(F)cc2)o1` showed a displacement of 8.1%. In the case of `CCOC(=O)C1=C(C)N=c2s/c(=C\c3ccc(C(C)=O)cc3)c(=O)n2C1c1ccccc1` (stereo unspecified), the displacement is reported as 76.2%. `O=C1OC(c2ccccc2Br)=N/C1=C\c1cccnc1` was tested, and the displacement was 4.7%. `COC(=O)c1cc(Cl)c(NC(=O)C(c2ccccc2)c2ccccc2)cc1OC` was tested, and the displacement was -16.6%. With `CCOc1ccc(N2C(=O)NC(=O)/C(=C\c3ccc(N(CC)CC)cc3OC)C2=O)cc1` the displacement was 55.1%. `CCOC(=O)c1c(N)sc(C(=O)Nc2ccccc2F)c1C` showed a displacement of 12.7%. Work on `NS(=O)(=O)c1cccc(NC(=O)c2cccs2)c1` yielded a displacement of 1.4%. `C=CCc1ccccc1OCCOc1ccc(Br)cc1/C=C1/SC(=S)N(C)C1=O` showed a displacement of -1.8%.
